Experimental data published in PubChem BioAssay (EPA / NIEHS).
Activity calls are given as the source filed them. The calls were made as follows: active = hit-call score of the fitted dose curve at least 0.9, where 1 is the maximum; inactive = score below 0.9.

Experiments:
Conditions in all cases: mRNA level, 48 h; actives raise or lower the signal
[1] = read-out: Alkaline Phosphatase, Placental (ALPP) gene, ALPP (gene 250); assay: LTEA_HepaRG_ALPP: Life Technologies and Expression Analysis (LTEA) Assay for Alkaline Phosphatase, Placental (ALPP) gene using HepaRG (AID 2283468)
Summary of the method: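 HepaRG cells plated 48 h, then exposed in duplicate for 48 h in serum-free induction medium to 8-point half-log series from 100 uM in 0.5% DMSO. ALPP mRNA by TaqMan qRT-PCR, normalized to ACTB/GAPDH/POLR2A; bidirectional fit versus DMSO.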

[2] = read-out: Bcl-2 (BAD) gene, BAD (gene 572); assay: LTEA_HepaRG_BAD: Life Technologies and Expression Analysis (LTEA) Assay for Bcl-2 (BAD) gene using HepaRG (AID 2283469)
Summary of the method: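 Read-out: qRT-PCR of BAD mRNA, normalized to three housekeeping genes. Human HepaRG cultures got 48 h chemical exposure in 0.5% DMSO, duplicate eight-point half-log series topping at 100 uM. Gain or loss of signal fitted versus DMSO vehicle.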

[3] = read-out: Bcl-2 (BAX) gene, BAX (gene 581); assay: LTEA_HepaRG_BAX: Life Technologies and Expression Analysis (LTEA) Assay for Bcl-2 (BAX) gene using HepaRG (AID 2283470)
Summary of the method: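 qRT-PCR read-out of BAX mRNA, normalized to three housekeeping genes, after 48 h chemical exposure of human HepaRG cells in serum-free induction medium; eight-point half-log series, top 100 uM, 0.5% DMSO vehicle; bidirectional fit versus DMSO.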

[4] = read-out: adenosine kinase (ADK) gene, ADK (gene 132); assay: LTEA_HepaRG_ADK: Life Technologies and Expression Analysis (LTEA) Assay for adenosine kinase (ADK) gene using HepaRG (AID 2283471)
Summary of the method: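 Read-out is ADK transcript level measured by qRT-PCR and normalised to three housekeeping genes. Cells are human HepaRG, dosed for 48 h at up to 100 uM in 0.5% DMSO. Gain or loss of signal is fitted against DMSO controls.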

[5] = read-out: Alpha-fetoprotein (AFP) gene, AFP (gene 174); assay: LTEA_HepaRG_AFP: Life Technologies and Expression Analysis (LTEA) Assay for Alpha-fetoprotein (AFP) gene using HepaRG (AID 2283472)
Summary of the method: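 qRT-PCR (Fluidigm TaqMan) readout of AFP transcript, normalized to three housekeeping genes, fitted bidirectionally against 0.5% DMSO baseline. HepaRG cells received chemicals for 48 h in serum-free induction medium, top concentration 100 uM, half-log steps.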

BCL2L11 (gene 10018) = assay: LTEA_HepaRG_BCL2L11: Life Technologies and Expression Analysis (LTEA) Assay for Bcl-2 (BCL2L11) gene using HepaRG (AID 2283473)
Summary of the method: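 Differentiated human HepaRG cells were exposed 48 h in serum-free induction medium to eight half-log concentrations up to 100 uM in 0.5% DMSO, in duplicate. BCL2L11 mRNA was quantified by TaqMan qRT-PCR, normalized to ACTB, GAPDH and POLR2A; induction or repression fitted versus DMSO.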

[6] = read-out: Apolipoprotein A-V (APOA5) gene, APOA5 (gene 116519); assay: LTEA_HepaRG_APOA5: Life Technologies and Expression Analysis (LTEA) Assay for Apolipoprotein A-V (APOA5) gene using HepaRG (AID 2283474)
Summary of the method: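 Differentiated HepaRG cells in serum-free induction medium, exposed 48 h in duplicate to eight half-log concentrations topping at 100 uM (0.5% DMSO). APOA5 mRNA by Fluidigm TaqMan qRT-PCR, normalized to ACTB, GAPDH and POLR2A; bidirectional fit versus DMSO.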

[7] = read-out: Apoptosis regulator Bcl-2 (Homo sapiens) (UniProt P10415); assay: LTEA_HepaRG_BCL2: Life Technologies and Expression Analysis (LTEA) Assay for Bcl-2 gene using HepaRG (AID 2283475)
Summary of the method: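 qRT-PCR read-out (Fluidigm TaqMan) of BCL2 transcript, normalised to three housekeeping genes, after 48 h chemical exposure of HepaRG cells; 8-point half-log series, top 100 uM, 0.5% DMSO vehicle. Gain or loss of signal fitted relative to DMSO baseline.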

[8] = read-out: Bcl-2 (BID) gene, BID (gene 637); assay: LTEA_HepaRG_BID: Life Technologies and Expression Analysis (LTEA) Assay for Bcl-2 (BID) gene using HepaRG (AID 2283476)
Summary of the method: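 HepaRG, 48 h exposure, 8-pt half-log series, top 100 uM, 0.5% DMSO vehicle, duplicates. Readout: BID mRNA by TaqMan qRT-PCR; housekeeping-normalized; bidirectional curve fit vs DMSO baseline.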

Caspase-3 (Homo sapiens) = Caspase-3 (Homo sapiens) (UniProt P42574); assay: LTEA_HepaRG_CASP3: Life Technologies and Expression Analysis (LTEA) Assay for cysteine-aspartic acid protease (CASP3) using HepaRG (AID 2283477)
Chain of Caspase-3 (Homo sapiens) (P42574 whole entry, looked up): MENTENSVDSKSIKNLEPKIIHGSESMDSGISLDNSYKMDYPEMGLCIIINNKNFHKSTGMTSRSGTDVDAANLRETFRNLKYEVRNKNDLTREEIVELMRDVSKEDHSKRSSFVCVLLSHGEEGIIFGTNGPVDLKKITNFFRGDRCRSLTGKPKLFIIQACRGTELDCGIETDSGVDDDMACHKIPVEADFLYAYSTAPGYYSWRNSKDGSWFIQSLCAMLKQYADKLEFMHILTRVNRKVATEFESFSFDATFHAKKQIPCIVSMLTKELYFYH
Summary of the method: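 Differentiated HepaRG cells, plated 48 h, were treated in duplicate in serum-free induction medium for 48 h with eight half-log concentrations up to 100 uM in 0.5% DMSO. CASP3 mRNA measured by qRT-PCR, normalized to ACTB, GAPDH, POLR2A.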

[9] = read-out: Cytochrome P450 (CYP24A1), CYP24A1 (gene 1591); assay: LTEA_HepaRG_CYP24A1: Life Technologies and Expression Analysis (LTEA) Assay for Cytochrome P450 (CYP24A1) using HepaRG (AID 2283478)
Summary of the method: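 HepaRG cells plated 48 h, then exposed in duplicate in serum-free induction medium for 48 h to 8-point half-log series from 100 uM in 0.5% DMSO. CYP24A1 mRNA by Fluidigm qRT-PCR, normalized to ACTB, GAPDH, POLR2A; bidirectional fit versus DMSO.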

[10] = read-out: Cytochrome P450 (CYP1A2), CYP1A2 (gene 1544); assay: LTEA_HepaRG_CYP1A2: Life Technologies and Expression Analysis (LTEA) Assay for Cytochrome P450 (CYP1A2) using HepaRG (AID 2283479)
Summary of the method: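 Differentiated human HepaRG cells in serum-free induction medium exposed 48 hours in duplicate to 8 half-log concentrations from 100 uM, 0.5% DMSO. CYP1A2 mRNA quantified by qRT-PCR, normalized to ACTB, GAPDH and POLR2A; bidirectional fitting versus DMSO.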

[11] = read-out: cysteine-aspartic acid protease (CASP8), CASP8 (gene 841); assay: LTEA_HepaRG_CASP8: Life Technologies and Expression Analysis (LTEA) Assay for cysteine-aspartic acid protease (CASP8) using HepaRG (AID 2283480)
Summary of the method: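 CASP8 transcript measured by TaqMan qRT-PCR with ACTB/GAPDH/POLR2A normalization, after 48 h chemical exposure of HepaRG cells in serum-free induction medium. Eight concentrations, top 100 uM, half-log steps, 0.5% DMSO vehicle; fits in both directions versus DMSO.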

[12] = read-out: Cytochrome P450 (CYP2B6), CYP2B6 (gene 1555); assay: LTEA_HepaRG_CYP2B6: Life Technologies and Expression Analysis (LTEA) Assay for Cytochrome P450 (CYP2B6) using HepaRG (AID 2283481)
Summary of the method: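 Differentiated human HepaRG cells in serum-free induction medium, dosed in duplicate for 48 h over 8 half-log concentrations topping at 100 uM (0.5% DMSO). CYP2B6 mRNA measured by TaqMan qRT-PCR, normalized to ACTB, GAPDH, POLR2A; bidirectional fit versus DMSO.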

[13] = read-out: Cytochrome P450 2C19 (Homo sapiens) (UniProt P33261); assay: LTEA_HepaRG_CYP2C19: Life Technologies and Expression Analysis (LTEA) Assay for CYP2C19 using HepaRG (AID 2283482)
Summary of the method: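 Differentiated HepaRG cells in serum-free induction medium exposed 48 h in duplicate, 8 concentrations from 100 uM by half-log steps in 0.5% DMSO. CYP2C19 mRNA measured by TaqMan qRT-PCR, normalized to ACTB, GAPDH, POLR2A. Bidirectional fit versus DMSO.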

CYP2C8 (gene 1558) = assay: LTEA_HepaRG_CYP2C8: Life Technologies and Expression Analysis (LTEA) Assay for CYP2C8 using HepaRG (AID 2283483)
Summary of the method: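 CYP2C8 expression measured by TaqMan qRT-PCR and normalized to three housekeeping genes. HepaRG cultures were treated for 48 h with an eight-point half-log series topping at 100 uM, vehicle 0.5% DMSO, duplicates; fitted both directions against DMSO.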

CYP2C9 (gene 1559) = assay: LTEA_HepaRG_CYP2C9: Life Technologies and Expression Analysis (LTEA) Assay for CYP2C9 using HepaRG (AID 2283484)
Summary of the method: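 CYP2C9 transcript level, quantified by TaqMan qRT-PCR against three housekeeping genes, was fitted bidirectionally relative to 0.5% DMSO. HepaRG cultures were treated 48 h, in duplicate, at eight half-log concentrations topping at 100 uM.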

CYP2E1 (gene 1571) = assay: LTEA_HepaRG_CYP2E1: Life Technologies and Expression Analysis (LTEA) Assay for CYP2E1 using HepaRG (AID 2283485)
Summary of the method: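 CYP2E1 transcript was measured by TaqMan qRT-PCR in human HepaRG cultures after 48 h chemical exposure (top 100 uM, half-log steps, 0.5% DMSO vehicle). Housekeeping-gene normalization; gain or loss fitted relative to DMSO baseline.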

CYP4A11 (gene 1579) = assay: LTEA_HepaRG_CYP4A11: Life Technologies and Expression Analysis (LTEA) Assay for CYP4A11 using HepaRG (AID 2283486)
Summary of the method: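 Differentiated HepaRG cells, 48 h after plating, exposed in duplicate for 48 h to 8 half-log concentrations up to 100 uM in 0.5% DMSO in serum-free induction medium. CYP4A11 mRNA measured by TaqMan qRT-PCR, normalized to ACTB, GAPDH and POLR2A.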

[14] = read-out: Peroxisomal acyl-coenzyme A oxidase 1 (ACOX1) gene, ACOX1 (gene 51); assay: LTEA_HepaRG_ACOX1: Life Technologies and Expression Analysis (LTEA) Assay for Peroxisomal acyl-coenzyme A oxidase 1 (ACOX1) gene using HepaRG (AID 2283467)
Summary of the method: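 ACOX1 transcript levels were quantified by TaqMan qRT-PCR against three housekeeping genes after 48 h chemical exposure of differentiated human HepaRG cells. Exposure used eight half-log steps topping at 100 uM, 0.5% DMSO vehicle, in duplicate. Bidirectional curve fits were made relative to DMSO.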

Measured: AC50

Chain of Apoptosis regulator Bcl-2 (Homo sapiens) (P10415 whole entry, looked up): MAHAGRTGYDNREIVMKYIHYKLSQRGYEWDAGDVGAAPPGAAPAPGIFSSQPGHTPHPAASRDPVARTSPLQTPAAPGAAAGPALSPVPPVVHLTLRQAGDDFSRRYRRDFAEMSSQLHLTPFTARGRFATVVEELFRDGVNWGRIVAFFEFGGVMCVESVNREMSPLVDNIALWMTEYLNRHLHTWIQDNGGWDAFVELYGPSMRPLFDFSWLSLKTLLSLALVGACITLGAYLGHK
Chain of Cytochrome P450 2C19 (Homo sapiens) (P33261 whole entry, looked up): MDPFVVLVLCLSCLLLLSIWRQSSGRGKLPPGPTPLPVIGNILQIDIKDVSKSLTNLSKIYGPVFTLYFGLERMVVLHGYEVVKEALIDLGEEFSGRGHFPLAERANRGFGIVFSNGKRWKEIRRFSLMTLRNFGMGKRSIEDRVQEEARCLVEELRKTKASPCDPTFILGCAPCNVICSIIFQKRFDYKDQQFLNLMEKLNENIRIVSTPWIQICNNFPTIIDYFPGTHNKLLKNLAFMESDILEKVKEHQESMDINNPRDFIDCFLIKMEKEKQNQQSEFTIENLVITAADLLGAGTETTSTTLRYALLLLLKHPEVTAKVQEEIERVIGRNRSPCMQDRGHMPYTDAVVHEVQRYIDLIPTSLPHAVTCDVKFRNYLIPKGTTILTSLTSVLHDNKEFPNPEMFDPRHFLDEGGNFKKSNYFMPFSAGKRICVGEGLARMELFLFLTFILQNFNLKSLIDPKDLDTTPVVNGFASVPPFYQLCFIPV

Oc1cccc(O)c1
inactive: [1] | [2] | [3] | [4] | [5] | BCL2L11 (gene 10018) | [6] | [7] | [8] | Caspase-3 (Homo sapiens) | [9] | [10] | [11] | [12] | [13] | CYP2C8 (gene 1558) | CYP2C9 (gene 1559) | CYP2E1 (gene 1571) | CYP4A11 (gene 1579)

CC(C)(C)c1cc(C(C)(C)C)c(O)c(C(C)(C)C)c1
inactive: [14] | [1] | [2] | [3] | [4] | BCL2L11 (gene 10018) | [6] | [7] | [8] | Caspase-3 (Homo sapiens) | [9] | [11] | [13] | CYP2C8 (gene 1558) | CYP2C9 (gene 1559) | CYP4A11 (gene 1579)
active: [5] 39.8 µM | [10] 5.21 µM | [12] 8.66 µM | CYP2E1 (gene 1571) 17 µM

CCCCOCCO
inactive: [14] | [1] | [2] | [3] | [4] | [5] | BCL2L11 (gene 10018) | [6] | [7] | [8] | Caspase-3 (Homo sapiens) | [9] | [10] | [11] | [12] | [13] | CYP2C8 (gene 1558) | CYP2C9 (gene 1559) | CYP2E1 (gene 1571) | CYP4A11 (gene 1579)

Cc1cc(C)c(O)c(C)c1
active: [12] 3.65 µM | [13] 9.18 µM | CYP2C8 (gene 1558) 5.03 µM | CYP2C9 (gene 1559) 6.31 µM | CYP2E1 (gene 1571) 13.4 µM
inactive: [14] | [1] | [2] | [3] | [4] | [5] | BCL2L11 (gene 10018) | [6] | [7] | [8] | Caspase-3 (Homo sapiens) | [9] | [10] | [11] | CYP4A11 (gene 1579)

COCC(C)OCC(C)O (stereo not drawn)
inactive: [14] | [1] | [2] | [3] | [4] | [5] | BCL2L11 (gene 10018) | [6] | [7] | [8] | Caspase-3 (Homo sapiens) | [9] | [10] | [11] | [12] | [13] | CYP2C8 (gene 1558) | CYP2C9 (gene 1559) | CYP2E1 (gene 1571) | CYP4A11 (gene 1579)

C#C[C@]1(O)CC[C@H]2[C@@H]3CCC4=CC(=O)CC[C@@H]4[C@H]3CC[C@@]21C
active: [1] 10.1 µM | [4] 9.92 µM | [6] 9.92 µM | [12] 9.72 µM | [13] 9.92 µM | CYP2C8 (gene 1558) 6.29 µM | CYP2E1 (gene 1571) 0.124 µM | CYP4A11 (gene 1579) 0.0465 µM
inactive: [14] | [2] | [3] | [5] | BCL2L11 (gene 10018) | [7] | [8] | Caspase-3 (Homo sapiens) | [9] | [10] | [11]
